Bioassay records: PubChem BioAssay, The Scripps Research Institute Molecular Screening Center
proKLK7 act: activates the human kallikrein-7 zymogen | P49862 | purified proKLK7, EDANS-DABCYL substrate fluorescence; 100% is mature enzyme control, 0% vehicle | activation, % at 7 µM | hit rate 0.9% among 370,000 | AID 652039;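 active = activation above the mean of all tested compounds plus 3 SD, computed per campaign excluding outliers beyond control limits, cut at about 13% in these data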
ADAM10 inh: inhibits human ADAM10; O14672; recombinant ADAM10, EDANS/DABCYL FRET peptide cleavage, 3 h; inhibition, % at 7 µM; hit rate 0.62% among 370,000; AID 720582;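 active = inhibition above a per-campaign cutoff equal to the mean of compounds falling between control-based bounds plus 3 SD, cut at about 20% in these data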;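 also: 0% = DMSO wells while the 100% control is not disclosed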
ADAM17 inh: inhibitors of human ADAM17 | P78536 | recombinant ADAM17, EDANS/DABCYL FRET peptide cleavage | inhibition, % at 6.95 µM | hit rate 0.83% among 370,000 | AID 720648;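 active = inhibition above the mean of compounds lying between control limits plus 3 SD, set per campaign, cut at about 8.5% in these data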;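 also: 0% = DMSO-only wells as the low control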
HGIII-sPLA2 inh: Blocks human group III sPLA2 activity. Q9NZ20. QFRET BODIPY PC-A2 liposome hydrolysis, fluorescence. inhibition, % at 12.2 µM. hit rate 0.56% among 370,000. AID 743126;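 active = inhibition above mean plus 3 SD of compounds lying within the high and low control bounds, cut at about 19% in these data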;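 also: 0% = median of test compound wells and 100% = no enzyme DMSO wells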
PLCg1 inh: inhibitors of human phospholipase C gamma1; P19174; purified PLC-gamma1, fluorogenic substrate, fluorescence; inhibition, % at 12.2 µM; hit rate 0.84% among 370,000; in the data active = inhibition above about 9.5%
PLCb3 inh: inhibitors of human phospholipase C beta3; Q01970; hit rate 0.18% among 370,000; inhibition, % at 12.2 µM; Purified PLC-beta3, fluorogenic substrate, fluorescence; in the data active = inhibition above about 11%;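 also: 0% = median of compound wells on plate and 100% = full blocker control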
ADAM10 confirm: confirmation of inhibitors of human ADAM10. shares compounds with ADAM10 inh. ADAM10 QFRET peptide cleavage, EDANS fluorescence. inhibition, % at 6.95 µM. hit rate 1% among 2,100;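 active = inhibition above about 20% chosen separately for each screening run, limit read from the data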;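 also: 0% = DMSO wells and 100% = marimastat wells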
ADAM17 ctr: inhibits human ADAM17 in ADAM10 exosite counter-screen | shares compounds with ADAM10 inh | AID 743214 | hit rate 0.5% among 2,100 | inhibition, % at 6.95 µM | ADAM17 QFRET peptide cleavage, EDANS fluorescence;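 active = mean triplicate inhibition above the solvent-only control wells' mean plus 3 SD, cut at about 12% in these data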;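 also: 0% = DMSO wells and 100% = marimastat wells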
* hit, by the source's call. Hits are enriched below; roughly 3.4% of the tested compounds scored in any of these assays.

Results for COc1ccc(-c2csc(NC(=O)c3c(OC)cccc3OC)n2)cc1 ?
proKLK7 act: -3; ADAM10 inh: 30*; ADAM17 inh: 2; HGIII-sPLA2 inh: -1; PLCg1 inh: -8; PLCb3 inh: -20; ADAM10 confirm: 7; ADAM17 ctr: 1

How did CCCCn1nnnc1C(c1ccccc1)N1CCN(C(=O)C2CCCO2)CC1 (stereo unspecified) do in these assays?
proKLK7 act: 0; ADAM10 inh: -3; ADAM17 inh: -2; HGIII-sPLA2 inh: 3; PLCg1 inh: 0; PLCb3 inh: 2

Results for C[C@@H]1ON(C)[C@H]2C[C@H]3c4[nH]c5c(-c6ccc7c(c6)OCO7)cccc5c4CCN3C(=O)[C@@H]12 ?
proKLK7 act: 1; ADAM10 inh: -22; ADAM17 inh: -6; HGIII-sPLA2 inh: -11; PLCg1 inh: -16; PLCb3 inh: -20

Results for CCC(=C(c1ccc(OC)cc1)c1ccc(OC)cc1)c1cn(CC(O)CN2CCN(C)CC2)c2ccccc12 (stereo unspecified) ?
proKLK7 act: 0; ADAM10 inh: 25*; ADAM17 inh: 1; HGIII-sPLA2 inh: 16; PLCg1 inh: -8; PLCb3 inh: -12; ADAM10 confirm: 5; ADAM17 ctr: 2

What do the screens show for `COc1ccc(-c2[nH]c(-c3ccc(C)cc3)nc2SCC(=O)Nc2nccs2)cc1`?
proKLK7 act: -1; ADAM10 inh: 20*; ADAM17 inh: 1; HGIII-sPLA2 inh: 1; PLCg1 inh: 1; PLCb3 inh: 5; ADAM10 confirm: 6; ADAM17 ctr: 3

Results for Cc1ccc(C(=O)/C=C\C(=O)c2ccc(C)cc2)cc1 ?
proKLK7 act: 0; ADAM10 inh: -6; ADAM17 inh: -5; HGIII-sPLA2 inh: 11; PLCg1 inh: 3; PLCb3 inh: -2

What do the screens show for `CN(C(=O)c1ccc(NC(=O)Cc2ccc(NC(=O)C3CCCN(S(=O)(=O)c4cccc([N+](=O)[O-])c4)C3)cc2)cc1)C1CCCC1` (stereo unspecified)?
proKLK7 act: 0; ADAM10 inh: 23*; ADAM17 inh: 8; HGIII-sPLA2 inh: -17; PLCg1 inh: 5; PLCb3 inh: 4; ADAM10 confirm: 4; ADAM17 ctr: 1

What do the screens show for `O=C(OCc1cn(Cc2ccc(F)cc2)nn1)N1CCCC1`?
proKLK7 act: 0; ADAM10 inh: -5; ADAM17 inh: -7; HGIII-sPLA2 inh: 15; PLCg1 inh: 8; PLCb3 inh: 6

How did CCOC(=O)/C=C/C(=O)Nc1ccc(Oc2ccccc2)cc1 do in these assays?
proKLK7 act: 0; ADAM10 inh: 21*; ADAM17 inh: 1; HGIII-sPLA2 inh: -7; PLCg1 inh: 0; PLCb3 inh: 0; ADAM10 confirm: 2; ADAM17 ctr: 0

Results for NS(=O)(=O)c1ccc(CCNC(=O)c2ccc3c(c2)N(Cc2ccccc2)CCS3)cc1 ?
proKLK7 act: -16; ADAM10 inh: -210; ADAM17 inh: -53; HGIII-sPLA2 inh: 0; PLCg1 inh: -75; PLCb3 inh: -113

Results for COc1ccc(CN(C(=O)CSc2nnc(-c3ccc(F)cc3)o2)c2ccc(F)cc2)cc1 ?
proKLK7 act: 0; ADAM10 inh: 7; ADAM17 inh: 2; HGIII-sPLA2 inh: -4; PLCg1 inh: 2; PLCb3 inh: 5

What do the screens show for `CCOc1nc(CC(C)C)c2c(c1C#N)CC(C)(C)OC2`?
proKLK7 act: 0; ADAM10 inh: -3; ADAM17 inh: -3; HGIII-sPLA2 inh: -1; PLCg1 inh: -1; PLCb3 inh: -4

What do the screens show for `COc1ccc(CCn2c(-c3ccc(C(C)(C)C)cc3)n[nH]c2=S)cc1OC`?
proKLK7 act: 0; ADAM10 inh: 24*; ADAM17 inh: 2; HGIII-sPLA2 inh: 14; PLCg1 inh: 5; PLCb3 inh: -2; ADAM10 confirm: 0; ADAM17 ctr: 0

Results for COc1ccccc1NS(=O)(=O)c1cccc(C(=O)OCc2nc3ccccc3s2)c1 ?
proKLK7 act: 0; ADAM10 inh: 21*; ADAM17 inh: 8; HGIII-sPLA2 inh: -38; PLCg1 inh: 8; PLCb3 inh: -3; ADAM10 confirm: 7; ADAM17 ctr: 2

How did Cc1cccc(C(=O)NN2C(=O)C3C(c4ccccc4)C=CC(c4ccccc4)C3C2=O)c1 (stereo unspecified) do in these assays?
proKLK7 act: 0; ADAM10 inh: 20*; ADAM17 inh: 8; HGIII-sPLA2 inh: -32; PLCg1 inh: -4; PLCb3 inh: -10; ADAM10 confirm: 5; ADAM17 ctr: 2

How did N#CNC(=Nc1cccc(F)c1)SCc1ccccc1F do in these assays?
proKLK7 act: 0; ADAM10 inh: 23*; ADAM17 inh: 4; HGIII-sPLA2 inh: -46; PLCg1 inh: 4; PLCb3 inh: 5; ADAM10 confirm: 0; ADAM17 ctr: 0

How did CCN(CC)C(=O)N1CCc2ccccc2C1CN1C(=O)c2ccccc2C1=O (stereo unspecified) do in these assays?
proKLK7 act: 0; ADAM10 inh: -1; ADAM17 inh: -2; HGIII-sPLA2 inh: -6; PLCg1 inh: 0; PLCb3 inh: -3

How did CC(C)c1ccc(NC(=O)O[C@@H]2CC[C@@]34CCCN3C(=O)CCC[C@H]4C2)cc1 do in these assays?
ADAM10 inh: -4; ADAM17 inh: -5; HGIII-sPLA2 inh: -6; PLCg1 inh: -2; PLCb3 inh: 1

How did Cc1ccc(NC(=S)Nc2ccc(F)cc2)c(C)c1 do in these assays?
proKLK7 act: 0; ADAM10 inh: 21*; ADAM17 inh: 0; HGIII-sPLA2 inh: 2; PLCg1 inh: 6; PLCb3 inh: 0; ADAM10 confirm: 0; ADAM17 ctr: 0

Results for CC(C)NCC(=O)NC12CC3CC(CC(C3)C1)C2 ?
proKLK7 act: 0; ADAM10 inh: -10; ADAM17 inh: -7; HGIII-sPLA2 inh: -4; PLCg1 inh: 0; PLCb3 inh: -1

What do the screens show for `Cc1ccc(Cn2cc(CN3CC=CS3(=O)=O)nn2)cc1`?
proKLK7 act: 0; ADAM10 inh: -1; ADAM17 inh: -7; HGIII-sPLA2 inh: 3; PLCg1 inh: -1; PLCb3 inh: 2
